Measurements as given in PubChem BioAssay AID602366 (National Center for Advancing Translational Sciences (NCATS), 2012).
Records with an inconclusive call do not appear. Activity calls are given as the source filed them. The call rests on the fitted dose curve; in most records, active means well fitted inhibition curve with a large enough effect; inconclusive means small, poorly fitted or top-dose-only effect; inactive means flat fitted curve, though single readings scatter.

Experiment: qHTS Assay for Inhibitors of Bacillus subtilis Sfp phosphopantetheinyl transferase (PPTase): SAR in B subtilis HM489
Details: B. subtilis HM489 whole-cell Sfp-dependent phenotype; series mostly up to 114 µM; activity, negative = inhibition: at the top concentration
Excerpt: The covalent attachment of a phosphopantetheinyl (4'-PP) arm to a variety of synthases and other proteins is a key posttranslational protein modification. The 4'-PP is installed on the proteins post-translationally from coenzyme A (CoA) on a conserved serine residue by action of phosphopantetheinyl transferase (PPTase) enzymes. Phosphopantetheinylation is essential for synthase activity, and removal of the PPTase gene precludes natural product synthesis in microorganisms, or in the case of fatty acid biosynthesis, renders the organism unviable. PPTase enzymes belong to a distinct structural superfamily. Within bacteria, these enzymes are grouped into two classes based upon primary structure, the AcpS-Type and Sfp-Type PPTases.
Sfp-type PPTases, corresponding to an activator of surfactin production in Bacillus subtilis, are responsible for modifying type I polyketide and nonribosomal peptide synthases of prokaryotes. Sfp-type PPTases are responsible for the activation of a variety of pathogen-associated virulence factors. Among these compounds are toxins such as mycolactone from Mycobacterium ulcerans, siderophores such as vibriobactin from Vibrio cholerae or mycobactin from Mycobacterium tuberculosis, as well as the mycolic acids which form the waxy cell wall of Mycobacteria. The biosyntheses of these natural products are considered attractive targets for drug design.
In search of small molecule Sfp-PPTase inhibitors, a fluorescence quenching assay was developed for detection of Bacillus subtilis Sfp-PPTase enzymatic activity in a miniaturized high-throughput format. The consensus ybbr acceptor peptide […] was N-terminally labeled with Black Hole Quencher-2 (BHQ-2) and used in combination with rhodamine-labeled coenzyme A as a co-substrate.
Phosphopantetheinyl transfer is a process essential to cellular viability and maintenance. Cellular permeable and stable compounds acting as PPTase inhibitors are anticipated to be antimicrobial agents in organisms with complimenting genotypes. […] This experiment evaluated a series of test compounds for antimicrobial activity with B. subtilis HM489 (genotype: acpS- and sfp+), a strain that contains a targeted lesion in the acpS locus and thus requires a functional Sfp gene product for viability. [Mootz HD, 2001] This strain is expected to be sensitized to cell-permeable Sfp inhibitors.
NIH Chemical Genomics Center [NCGC]
NIH Molecular Libraries Probe Centers Network [MLPCN]
Assay Submitter (PI): Michale Burkart, University of California, San Diego
Bacillus subtilis HM489 is maintained on lysogeny broth (LB) solidified by the addition of 1.5% w/v agar. Single colonies were used to LB medium (2 mL) and shaken overnight at 30 deg C. In the morning, this culture (100 uL) was used to seed a fresh LB medium (10 mL) and was shaken at 30 deg C until the culture OD600 reached 0.5. This culture was diluted 1:100 in fresh LB medium to provide the inoculum below.
Bacterial susceptibility.
LB medium (2 uL) is dispensed into wells of a sterile white 1536-well plate. Test compounds (23 nL) prepared as serial dilutions in DMSO are added to the plate by pintool transfer. Innoculum (2 uL) is added; the plates are covered with a vented Kalypsys assay lid and incubated at 30 deg C. After 5 h, Bac-Titer Glo (4 uL; Promega Corp, Madison, WI) is added to the plates. They are incubated 10 minutes at room temperature and then the luminescence detected in a ViewLux multimodal plate reader.

Potency, active:
Cc1cc(C)nc(NC(=S)N2CC3CN(c4ccc(Cl)cc4C(F)(F)F)CC3C2)c1 (centres undefined) 9.37 µM
Cc1ccnc(NC(=S)N2CCN(c3cccc(C(F)(F)F)c3)CC2)c1 10.5 µM
FC(F)(F)c1cccc(N2CCN(C(=S)Nc3cc(C(F)(F)F)ccn3)CC2)c1 10.5 µM
COc1ccnc(NC(=S)N2CCN(c3ccc(Cl)cc3Cl)CC2)c1 10.5 µM
S=C(Nc1cc(Cl)ccn1)N1CCN(c2cccc(Cl)c2Cl)CC1 8.35 µM
CSC(Cc1ccc(Cl)cc1)C(=O)Nc1ccc(Cl)cc1C(=O)O (centres undefined) 26.4 µM
Cc1cc(C)nc(NC(=S)N2CCN(c3ccc([N+](=O)[O-])cc3Cl)CC2)c1 18.7 µM
Cc1ccnc(NC(=S)N[C@@H]2CCN(c3cccc(C(F)(F)F)c3)C2)c1 29.6 µM
Cc1ccnc(NC(=S)N2CCCN(c3cccc(C(F)(F)F)c3)CC2)c1 4.18 µM
FC(F)(F)c1cc(N2CCN(C(=S)Nc3cc(Cl)ccn3)CC2)cc(C(F)(F)F)c1 4.18 µM
Cc1cc(C)nc(NC(=S)N2CCN(c3cc(Br)cc(C(F)(F)F)c3)CC2)c1 4.69 µM
Cc1cc(C)nc(NC(=S)N2CCN(c3ccc(Cl)cc3Cl)CC2)c1 29.6 µM
Cc1ccnc(NC(=S)N2CC3CN(c4cccc(C(F)(F)F)c4)CC3C2)c1 (centres undefined) 5.27 µM
Cc1cc(C)nc(NC(=S)N2CCN(c3ccc(F)c(F)c3F)CC2)c1 21 µM
Cc1ccnc(NC(=S)N2CCN(c3cc(C(F)(F)F)cc(C(F)(F)F)c3)CC2)c1 11.8 µM
COc1ccnc(NC(=S)N2CCN(c3ncc(C(F)(F)F)cc3Cl)CC2)c1 6.63 µM
Cc1ccnc(NC(=S)Nc2cccc(C(F)(F)F)c2)c1 10.5 µM
Cc1ccnc(NC(=S)N2CCN(c3cccc(N(C)C)c3)CC2)c1 46.9 µM
COc1ccnc(NC(=S)N2CCN(c3cccc(Cl)c3Cl)CC2)c1 8.35 µM
Cc1cc(C)nc(NC(=S)N2CCN(c3ccc(Cl)c(Cl)c3)CC2)c1 26.4 µM
Cc1ccnc(NC(=S)N2CC3CN(c4ncc(C(F)(F)F)cc4Cl)CC3C2)c1 (centres undefined) 11.8 µM

activity, negative = inhibition, inactive:
Cc1ccnc(NC(=S)N2CCCc3ccc(C(F)(F)F)cc32)c1 -19.8%
COc1cccc(NC(=S)N2CCN(c3ccc(Cl)c(Cl)c3)CC2)n1 -17.5%
Cc1cc(C)nc(NC(=S)N2CCN(c3ncccc3C#N)CC2)c1 -15.5%
